# Results: a collection of fitness landscapes (doi:10.1126/science.1257360)
# The full ranking holds about 140,000 sequences; the median of “enrichment ratio after two sorts for PhoP signalling” is about 0, and the highest 2% start at about 11. The full list was thinned out, with the highest values kept by preference.
# B1: PhoQ; a variant is named by its letters at X, in order, P23837 (parent)
# chain: MKKLLRLFFPLSLRVRFLLATAAVVLVLSLAYGMVALIGYSVSFDKTTFRLLRGESNLFYTLAKWENNKLHVELPENIDKQSPTMTLIYDENGQLLWAQRDVPWLMKMIQPDWLKSNGFHEIEADVNDTSLLLSGDHSIQQQLQEVREDDDDAEMTHSVAVNVYPATSRMPKLTIVVVDTIPVELKSSYMVWSWFIYVLSANLLLVIPLLWVAAWWSLRPIEALAKEVRELEEHNRELLNPATTRELTSLVRNLNRLLKSERERYDKYRTTLTDLTHSLKTPLXXLQXXLRSLRSEKMSVSDAEPVMLEQISRISQQIGYYLHRASMRGGTLLSRELHPVAPLLDNLTSALNKVYQRKGVNISLDISPEISFVGEQNDFVEVMGNVLDNACKYCLEFVEISARQTDEHLYIVVEDDGPGIPLSKREVIFDRGQRVDTLRPGQGVGLAVAREITEQYEGKIVAGESMLGGARMEVIFGRQHSAPKDE
# Variants of: B1
# Assay: enrichment ratio after two sorts for PhoP signalling (ratio (wild type AVST 3.29)); higher = more functional
# Conditions: with PhoP (E. coli)
row,Variant,enrichment ratio
1,KDVS,≤ 0.25
2,RYGQ,≤ 0.25
3,QQYQ,≤ 0.25
4,NKEY,≤ 0.25
5,TTLW,≤ 0.25
6,VACH,≤ 0.25
7,ISIQ,≤ 0.25
8,QPGS,≤ 0.25
9,QGWE,14.3
10,FFWE,≤ 0.25
11,FFGS,≤ 0.25
12,FCWE,≤ 0.25
13,QGGS,14.5
14,FTRQ,≤ 0.25
15,DCTH,≤ 0.25
16,VFMI,≤ 0.25
17,SHFN,≤ 0.25
18,FRIN,≤ 0.25
19,SPTC,≤ 0.25
20,MMTC,≤ 0.25
21,KSSC,≤ 0.25
22,TSSA,11.3
23,KSTC,≤ 0.25
24,NSSC,≤ 0.25
25,TSNK,≤ 0.25
26,TVTC,14.5

row,Variant,enrichment ratio
1,TSTC,17.2
2,KSSA,≤ 0.25
3,FSSA,≤ 0.25
4,TSSC,12.8
5,NVLH,≤ 0.25
6,LSRG,≤ 0.25
7,REYW,≤ 0.25
8,PQTM,≤ 0.25
9,PVEK,≤ 0.25
10,SPEK,≤ 0.25
11,TVEK,13.3
12,PFML,≤ 0.25
13,SGNG,≤ 0.25
14,TKIS,4.17
15,MKIM,≤ 0.25
16,TKIM,15.1
17,AKIM,4.82
18,TKIV,11.9
19,TKQV,4.75
20,SEYW,≤ 0.25
21,QMAQ,≤ 0.25
22,QWLW,≤ 0.25
23,LLLD,≤ 0.25
24,NKIV,≤ 0.25
25,MKLS,≤ 0.25
26,AKLS,13.1

row,Variant,enrichment ratio
1,AKLA,5.14
2,TKLA,4.75
3,TKLS,19.9
4,AILS,9.63
5,QRQP,≤ 0.25
6,INTT,≤ 0.25
7,NEQI,≤ 0.25
8,NEQM,≤ 0.25
9,TEQP,≤ 0.25
10,TEQI,15
11,TEQH,3.62
12,YYHN,≤ 0.25
13,TEHN,11.9
14,MEHN,≤ 0.25
15,AQQM,≤ 0.25
16,TEQM,17.8
17,MEQI,≤ 0.25
18,TEQA,13.7
19,LPHR,≤ 0.25
20,ADGW,≤ 0.25
21,NDRR,≤ 0.25
22,IIAQ,≤ 0.25
23,SFDP,≤ 0.25
24,VFVP,≤ 0.25
25,TEYM,≤ 0.25
26,TEQN,34.8

row,Variant,enrichment ratio
1,TEEN,3.06
2,IQIY,≤ 0.25
3,TEGY,1.36
4,AKQI,≤ 0.25
5,AQIY,24
6,ADQI,≤ 0.25
7,QEQY,≤ 0.25
8,AQQI,14.3
9,WQIY,≤ 0.25
10,TEQY,12.5
11,DNYP,≤ 0.25
12,EFNV,≤ 0.25
13,FGIV,2.4
14,ALMP,≤ 0.25
15,MHTV,≤ 0.25
16,FMAD,≤ 0.25
17,GMNN,≤ 0.25
18,WNWL,≤ 0.25
19,SQSI,16.7
20,SPTG,≤ 0.25
21,SGDH,≤ 0.25
22,SSSK,≤ 0.25
23,SRSI,≤ 0.25
24,KSTG,≤ 0.25
25,TVTG,15.3
26,SGSI,15.9

row,Variant,enrichment ratio
1,STSI,8.26
2,SSSI,15.2
3,SGSK,≤ 0.25
4,SSSR,≤ 0.25
5,MQVF,1.6
6,KTET,≤ 0.25
7,FTCL,9.73
8,RLFE,≤ 0.25
9,YKMG,≤ 0.25
10,LISD,≤ 0.25
11,LLSI,≤ 0.25
12,TVSI,17.4
13,FSSI,0.692
14,VLSI,≤ 0.25
15,NVSI,≤ 0.25
16,SESR,4.3
17,TLSI,18.6
18,KSSI,≤ 0.25
19,TSSI,19.5
20,DDSI,≤ 0.25
21,SESI,12.7
22,SPSI,≤ 0.25
23,DSES,≤ 0.25
24,NHHT,≤ 0.25
25,VGTA,≤ 0.25
26,EQHP,≤ 0.25

row,Variant,enrichment ratio
1,LVPM,≤ 0.25
2,QFFS,≤ 0.25
3,TTNV,7.65
4,PFAG,≤ 0.25
5,DGGW,≤ 0.25
6,SNSR,≤ 0.25
7,SLSI,12.7
8,KYSI,≤ 0.25
9,SNSI,12.4
10,WLSI,≤ 0.25
11,RISI,≤ 0.25
12,SNSK,≤ 0.25
13,KLSI,≤ 0.25
14,SISI,19.1
15,MVAF,8.08
16,VNTQ,≤ 0.25
17,FEKW,≤ 0.25
18,RVKS,≤ 0.25
19,YPRG,≤ 0.25
20,SCGD,≤ 0.25
21,SCSR,6.9
22,SCPA,≤ 0.25
23,SCSK,14.3
